According to PubChem BioAssay (NCI):
Compounds without any hit were thinned out: in the full panel of roughly 83,000, 20% have a hit.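 Compound tested at a single concentration for 48 hours in 96-well plates; a percent growth value below 10 was scored as active.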 A number with no mark means an inactive call. Calls of active or inactive are those of the source.

What was measured:
Experiment in all cases: NCI-60 one-dose screen, 48 h (100 = growth as untreated, 0 = no growth, -100 = all killed)
Settings in all cases: 10 µM unless noted
HCT-15 colon = system: HCT-15 colon
HT29 colon = system: HT29 colon
SNB-75 CNS = system: SNB-75 CNS
SNB-19 CNS = system: SNB-19 CNS
PC-3 prostate = system: PC-3 prostate
UACC-62 melanoma = system: UACC-62 melanoma
LOX IMVI melanoma = system: LOX IMVI melanoma
SK-MEL-28 melanoma = system: SK-MEL-28 melanoma
SK-MEL-2 melanoma = system: SK-MEL-2 melanoma
EKVX NSCLC = system: EKVX NSCLC
SN12C renal = system: SN12C renal
UO-31 renal = system: UO-31 renal
TK-10 renal = system: TK-10 renal
ACHN renal = system: ACHN renal
CAKI-1 renal = system: CAKI-1 renal
A498 renal = system: A498 renal
CCRF-CEM leukemia = system: CCRF-CEM leukemia
MOLT-4 leukemia = system: MOLT-4 leukemia
SK-MEL-5 melanoma = system: SK-MEL-5 melanoma

Structure (SMILES): COc1cc2c(cc1-c1c(C)noc1C)ncc1nc(C3CCC(F)(F)CC3)n([C@@H](C)COC(F)F)c12
- growth (HCT-15 colon): 13.4%
- growth (HT29 colon): 18.7%
- growth (SNB-75 CNS): 23.4%
- growth (SNB-19 CNS): 53.4%
- growth (PC-3 prostate): 36.7%
- growth (UACC-62 melanoma): 20.2%
- growth (LOX IMVI melanoma): 11%
- growth (SK-MEL-28 melanoma): 47.3%
- growth (SK-MEL-2 melanoma): 71.4%
- growth (EKVX NSCLC): 43.4%
- growth (SN12C renal): 58.5%
- growth (UO-31 renal): 3.65% (active)
- growth (TK-10 renal): 27.1%
- growth (ACHN renal): 36.5%
- growth (CAKI-1 renal): 24.3%
- growth (A498 renal): -12.5% (active)
- growth (CCRF-CEM leukemia): 50.8%
- growth (MOLT-4 leukemia): 41.4%

Structure (SMILES): COc1ccc2c3c(c4ccccc4cc13)C(=O)N(CCN(C)CCN)C2=O
- growth (HCT-15 colon): -67.1% (active)
- growth (HT29 colon): -65.2% (active)
- growth (SNB-75 CNS): 8.84% (active)
- growth (SNB-19 CNS): -36.9% (active)
- growth (PC-3 prostate): -63.2% (active)
- growth (SK-MEL-5 melanoma): -98% (active)
- growth (SK-MEL-2 melanoma): 22.3%
- growth (EKVX NSCLC): -48% (active)
- growth (SN12C renal): -63.3% (active)
- growth (UO-31 renal): -83.7% (active)
- growth (TK-10 renal): -73.8% (active)
- growth (ACHN renal): -71.6% (active)
- growth (CAKI-1 renal): 3.18% (active)
- growth (A498 renal): -48.8% (active)
- growth (CCRF-CEM leukemia): -65.1% (active)
- growth (MOLT-4 leukemia): -32.5% (active)

Structure (SMILES): C#CCn1c(C)cc(C)c(C#N)c1=O
- growth (HCT-15 colon): 105%
- growth (HT29 colon): 120%
- growth (SNB-75 CNS): 103%
- growth (SNB-19 CNS): 95.4%
- growth (PC-3 prostate): 104%
- growth (SK-MEL-5 melanoma): 104%
- growth (UACC-62 melanoma): 99%
- growth (SK-MEL-28 melanoma): 109%
- growth (SK-MEL-2 melanoma): 108%
- growth (EKVX NSCLC): 99.6%
- growth (SN12C renal): 100%
- growth (UO-31 renal): 85.6%
- growth (TK-10 renal): 94.2%
- growth (ACHN renal): 106%
- growth (CAKI-1 renal): 95.2%
- growth (A498 renal): 104%
- growth (CCRF-CEM leukemia): 99.2%
- growth (MOLT-4 leukemia): 111%

Structure (SMILES): CCCCC[C@H]1C/C=C2/C(=O)C(Cl)=C[C@@H]2C/C=C\CCCC(=O)O1
- growth (HCT-15 colon): -61.9% (active)
- growth (HT29 colon): -22.6% (active)
- growth (SNB-75 CNS): 5.2% (active)
- growth (SNB-19 CNS): -73.4% (active)
- growth (PC-3 prostate): -46.6% (active)
- growth (SK-MEL-5 melanoma): -77.5% (active)
- growth (LOX IMVI melanoma): -85.2% (active)
- growth (SK-MEL-28 melanoma): -64.7% (active)
- growth (SK-MEL-2 melanoma): -45.4% (active)
- growth (EKVX NSCLC): -69% (active)
- growth (SN12C renal): -26.9% (active)
- growth (UO-31 renal): -100% (active)
- growth (TK-10 renal): -56.7% (active)
- growth (ACHN renal): -84.4% (active)
- growth (A498 renal): -76.2% (active)
- growth (CCRF-CEM leukemia): 0.514% (active)
- growth (MOLT-4 leukemia): -2.82% (active)

Structure (SMILES): COc1ccc2nc(-c3c(-c4ccccc4)nc4ncccn34)[nH]c2c1
- growth (HCT-15 colon): 96.5%
- growth (HT29 colon): 94.1%
- growth (SNB-75 CNS): 78.1%
- growth (SNB-19 CNS): 101%
- growth (PC-3 prostate): 97.3%
- growth (SK-MEL-5 melanoma): 95.6%
- growth (UACC-62 melanoma): 95.3%
- growth (SK-MEL-28 melanoma): 91.5%
- growth (SK-MEL-2 melanoma): 113%
- growth (SN12C renal): 104%
- growth (UO-31 renal): 108%
- growth (TK-10 renal): 109%
- growth (ACHN renal): 90.4%
- growth (CAKI-1 renal): 103%
- growth (A498 renal): 86.6%

Structure (SMILES): COc1cc2c3c(c4c5ccccc5[nH]c4c2c(OC)c1OC)C(=O)N(O)C3=O
- growth (HCT-15 colon): 45.8%
- growth (HT29 colon): 52.1%
- growth (SNB-75 CNS): 72.6%
- growth (SNB-19 CNS): 54.5%
- growth (PC-3 prostate): 43.8%
- growth (SK-MEL-5 melanoma): 11.1%
- growth (LOX IMVI melanoma): 26.3%
- growth (SK-MEL-2 melanoma): 85.6%
- growth (EKVX NSCLC): 97.1%
- growth (SN12C renal): 46.6%
- growth (UO-31 renal): 10%
- growth (TK-10 renal): 80.1%
- growth (ACHN renal): 20.6%
- growth (CAKI-1 renal): 36%
- growth (A498 renal): -16.8% (active)
- growth (CCRF-CEM leukemia): 18%
- growth (MOLT-4 leukemia): 1.38% (active)

Structure (SMILES): C[C@H]1OC(=O)/C=C/[C@@H](O)[C@@H](O)CCCCCCCC[C@@H]1O
- growth (HCT-15 colon): 101%
- growth (HT29 colon): 87%
- growth (SNB-75 CNS): 90.5%
- growth (SNB-19 CNS): 100%
- growth (PC-3 prostate): 85.2%
- growth (SK-MEL-5 melanoma): 98%
- growth (LOX IMVI melanoma): 102%
- growth (SK-MEL-28 melanoma): 108%
- growth (SK-MEL-2 melanoma): 102%
- growth (EKVX NSCLC): 99.6%
- growth (SN12C renal): 101%
- growth (UO-31 renal): 82.6%
- growth (TK-10 renal): 96.9%
- growth (ACHN renal): 100%
- growth (CAKI-1 renal): 96.3%
- growth (A498 renal): 71.1%
- growth (CCRF-CEM leukemia): 62.4%
- growth (MOLT-4 leukemia): 106%

Structure (SMILES): CC1(C)CC[C@]2(CO)CC[C@]3(C)C(=CC[C@@H]4[C@@]5(C)CC[C@H](NCO)C(C)(C)[C@@H]5CC[C@]43C)[C@@H]2C1
- growth (HCT-15 colon): -76.1% (active)
- growth (HT29 colon): -43.2% (active)
- growth (SNB-75 CNS): -2.38% (active)
- growth (SNB-19 CNS): 17.8%
- growth (PC-3 prostate): 7.13% (active)
- growth (SK-MEL-5 melanoma): -2.6% (active)
- growth (UACC-62 melanoma): -73% (active)
- growth (SK-MEL-28 melanoma): 60.8%
- growth (SK-MEL-2 melanoma): -38% (active)
- growth (EKVX NSCLC): 41%
- growth (SN12C renal): -75.2% (active)
- growth (UO-31 renal): -58.9% (active)
- growth (TK-10 renal): 100%
- growth (ACHN renal): -69.2% (active)
- growth (CAKI-1 renal): -71.9% (active)
- growth (A498 renal): 84.2%
- growth (CCRF-CEM leukemia): 0.708% (active)
- growth (MOLT-4 leukemia): -19.7% (active)

Structure (SMILES): O=C(NC1=CC(=O)c2ccccc2C1=O)c1ccccc1
- growth (HCT-15 colon): 29.1%
- growth (HT29 colon): 71.2%
- growth (SNB-75 CNS): 34%
- growth (SNB-19 CNS): 36.3%
- growth (PC-3 prostate): 16.6%
- growth (SK-MEL-5 melanoma): 0.587% (active)
- growth (UACC-62 melanoma): 15%
- growth (SK-MEL-28 melanoma): 52.3%
- growth (SK-MEL-2 melanoma): 0.417% (active)
- growth (EKVX NSCLC): 9.48% (active)
- growth (SN12C renal): 29.2%
- growth (UO-31 renal): -47.5% (active)
- growth (TK-10 renal): 53.3%
- growth (ACHN renal): 2.6% (active)
- growth (CAKI-1 renal): 29.6%
- growth (A498 renal): 53.3%
- growth (CCRF-CEM leukemia): 8.93% (active)
- growth (MOLT-4 leukemia): -16.9% (active)
